The record followed here is PubChem BioAssay.

Each structure is given as a SMILES string. The source made the active and inactive calls.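 How the source made its calls, unless noted: active means NADPH fluorescence slope more negative than the mean of all samples by about 3 SD, 99.7% confidence; inactive means the rest.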

Test [1] can be described thus: inhibitors of TNFa-induced NFkB p65 translocation, primary screen, imaging, HUVEC, MLSMR starter and 10KST1 sets (AID 438;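 active means inhibition above 20% together with a positive visual image hit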;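 further: compound added about 3h40 before a 20 min TNFalpha stimulation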;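 on inhibition: signal is the nuclear over cytoplasmic p65 intensity ratio per well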). To be noted: HUVEC TNFa-induced p65 nuclear translocation; cell count: measured here: nuclei count (cytotoxicity indicator), at 2.08 µM; inhibition: at 2 µM, stronger effect = higher value, 0% TNFa-plus-vehicle, 100% no-TNFa wells.
A short description of test [2]: reduction of polyQ htt aggregates in cells – imaging, exon1htt(103Q)mCFP cells, high-content imaging, primary screen (AID 483;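 active means visual image review flags a hit and inhibition of aggregation exceeds 20%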;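 further: compound exposure lasted 3 days before fixation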;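 on nuclei count: percent of the per-plate median nuclei count of sample wells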). The following applies: exon1htt(103Q)mCFP cell line, aggregate imaging, at 2 µM; inhibition of aggregation: stronger effect = higher value; nuclei count: measured here: cell count, toxicity.
Test [3] can be described thus: endothelial E-selectin expression blockers – imaging, HUVEC, immunofluorescence, MLSMR starter and 10KST1 sets, primary screen (AID 487;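 active means visually confirmed hit in the image check and inhibition above 20%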;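 on inhibition: signal is fraction of cell area covered by stained E-selectin grains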;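 on nuclei count: 100% = median nuclei count of all wells on the same plate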). The following applies: HUVEC TNFalpha-induced E-selectin immunofluorescence imaging, at 2 µM; inhibition: stronger effect = higher value; nuclei count: measured here: cell number, toxicity.
The target of test [4] is Voltage-gated potassium channel subunit beta-2 (Rattus norvegicus) (UniProt P62483). The test is described as follows: inhibitors of rat Kvbeta2 reductase activity – biochemical, NADPH fluorescence, primary screen (AID 622;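 active means fluorescence slope higher than the sample average by over 3 SD, cut at about -0.22 in these data, passing the limit was not always enough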;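 further: slope of raw intensity against log time taken from 70 to 1610 s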). The following applies: recombinant KvBeta, 4-cyanobenzaldehyde reduction, at 10 µM, stronger effect = higher value.
Voltage-gated potassium channel subunit beta-2 (Rattus norvegicus), sequence (P62483 whole entry, looked up): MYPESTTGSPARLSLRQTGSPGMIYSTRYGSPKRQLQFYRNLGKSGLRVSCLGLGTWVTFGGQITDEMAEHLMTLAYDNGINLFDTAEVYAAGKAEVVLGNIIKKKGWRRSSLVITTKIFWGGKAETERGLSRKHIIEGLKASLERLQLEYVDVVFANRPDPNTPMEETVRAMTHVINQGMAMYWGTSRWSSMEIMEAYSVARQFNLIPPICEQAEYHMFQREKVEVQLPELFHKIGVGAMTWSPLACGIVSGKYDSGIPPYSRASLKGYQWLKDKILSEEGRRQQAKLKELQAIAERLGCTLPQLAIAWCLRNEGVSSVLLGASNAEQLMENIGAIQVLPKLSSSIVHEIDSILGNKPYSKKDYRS
Test [5] has the same target. The test is described as follows: enhancers of rat Kvbeta2 NADPH turnover – biochemical, NADPH fluorescence, primary screen (AID 623).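 Further: fluorescence intensity change per second fitted from 20 to 320 s.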 The following applies: Recombinant KvBeta, NADPH fluorescence decrease slope, 10 min; at 10 µM; stronger effect = lower value.
The target in test [6] is Alpha-2C adrenergic receptor (Homo sapiens) (UniProt P18825). The test is described as follows: compounds altering alpha2C-coupled GIRK flux – cell-based, HEK293 alpha2C/GIRK1/2, thallium flux, primary screen (AID 624;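 active means fluorescence slope after compound addition differing from the mean of all screened samples at 99.7% confidence, in either direction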;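 further: slope of fluorescence ratio to pre-addition baseline per second over 15 to 24 s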). The following applies: thallium flux BTC fluorescence, at 10 µM, actives lie on both sides.
Alpha-2C adrenergic receptor (Homo sapiens), sequence (P18825 whole entry, looked up): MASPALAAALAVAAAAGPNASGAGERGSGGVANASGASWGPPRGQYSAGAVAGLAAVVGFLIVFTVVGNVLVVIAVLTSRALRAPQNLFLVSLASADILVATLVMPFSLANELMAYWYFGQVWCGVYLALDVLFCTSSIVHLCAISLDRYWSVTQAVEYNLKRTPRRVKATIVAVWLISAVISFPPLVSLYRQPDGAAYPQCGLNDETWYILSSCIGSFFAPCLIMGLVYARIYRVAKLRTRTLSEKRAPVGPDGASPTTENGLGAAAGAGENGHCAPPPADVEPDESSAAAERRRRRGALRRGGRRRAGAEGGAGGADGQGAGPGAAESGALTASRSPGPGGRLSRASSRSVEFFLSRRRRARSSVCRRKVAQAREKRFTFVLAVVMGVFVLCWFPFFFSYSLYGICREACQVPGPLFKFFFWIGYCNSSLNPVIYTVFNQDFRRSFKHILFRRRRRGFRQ
Test [7] is described as follows: blockers of RIG-like receptor reporter activation – cell-based, Sendai virus stimulus, luciferase, 10K MLSCN set, TLR/RLR signaling modifier project, primary screen (AID 602276;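 active means inhibition at or above 50% at 10 µM; inactive means inhibition below 50%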;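 further: firefly luciferase from ISG56 promoter only with Renilla not read in this screen; 0% = Sendai virus plus DMSO and 100% = medium plus DMSO without virus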). To be noted: HEK293 RL24 IRF3 luciferase reporter, at 10 µM, stronger effect = higher value. A general note: A reporter such as luciferase makes a cellular process visible.
The nature of test [8]: TLR3 IRF3 reporter activation blockers – cell-based, poly I:C stimulus, luciferase, 10K MLSCN set, primary screen (AID 602277;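 active means inhibition of the reporter signal at or above 50%; inactive means inhibition below 50%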). To be noted: HEK293-TLR3 RL24 IRF3 luciferase reporter, at 10 µM, stronger effect = higher value.

A word on the inhibition: it is the drop in the measured response relative to a control, in per cent. With `CC1CCN(c2oc(-c3cccc4ccccc34)nc2C#N)CC1`, the cell count in test [1] worked out at 610. The inhibition in test [1] is -8.2% (inactive); in test [3], -112% (inactive); in test [7], -40.5% (inactive); in test [8], -95.3% (inactive). Further, the inhibition of aggregation in test [2] is 1.2% (inactive). For the same molecule, the nuclei count in test [2] amounted to 102%; in test [3] it was 101%. The fluorescence slope in test [4] was -0.0453 (active). Besides, the NADPH fluorescence slope in test [5] is -6.6e-07 (inactive). Moreover, the slope in test [6] was 0.00364 (inactive).

In the case of `CCc1nn(CC(=O)NCCCN2CCc3ccccc3C2)c(=O)c2cc3sccc3n12`, in test [1], the cell count is 811. The inhibition in test [1] was -6.4% (inactive); in test [3], -64% (inactive); in test [7] it was 2.67% (inactive); in test [8], 50.9% (active). In addition, the inhibition of aggregation in test [2] was 5.9% (inactive). The nuclei count in test [2] is 138%; in test [3] it was 116%. The fluorescence slope in test [4] is -0.602 (inactive). In test [5], the NADPH fluorescence slope is 9.3e-06 (inactive). For the same molecule, the slope in test [6] was 0.00659 (inactive).

For the molecule `Cc1nc2sc(C(c3cccc(F)c3)N3CCC(C)CC3)c(O)n2n1` (stereo not drawn), in test [1], the cell count was determined as 231. The inhibition in test [1] is -5.4% (inactive); in test [3], 9.7% (inactive); in test [7] it was 14.4% (inactive); in test [8] it was 17% (inactive). Also, the inhibition of aggregation in test [2] was -13.1% (inactive). The values for the nuclei count in test [2] and in test [3] were 109% and 108%, respectively. For the same molecule, the fluorescence slope in test [4] was -0.524 (inactive). The NADPH fluorescence slope in test [5] was -7.2e-05 (inactive). For the same molecule, the slope in test [6] was 0.00644 (inactive).

Take `Cc1c(Cl)cccc1NC(=O)CCN1CCCCC1`: in test [1], the cell count was determined as 329. For the same molecule, the inhibition was -1.3% (inactive) in test [1], -67.3% (inactive) in test [3], 17.5% (inactive) in test [7] and 20% (inactive) in test [8]. For the same molecule, the inhibition of aggregation in test [2] was -7.5% (inactive). The nuclei count in test [2] is 112%; in test [3], 133%. For the same molecule, the fluorescence slope in test [4] was -0.514 (inactive). The NADPH fluorescence slope in test [5] was 3e-05 (inactive). Further, in test [6], the slope was 0.00469 (inactive).

As for `CC(C)CNS(=O)(=O)c1ccc(CCC(=O)NCc2ccco2)cc1`, the cell count in test [1] was 572. Moreover, the inhibition in test [1] was 33.1% (active); in test [3], -57.5% (inactive); in test [7], 11.1% (inactive); in test [8] it was 14.7% (inactive). Besides, the inhibition of aggregation in test [2] was 7% (inactive). The nuclei count in test [2] was found to be 85%; in test [3] it was 137%. For the same molecule, the fluorescence slope in test [4] is -0.511 (inactive). For the same molecule, the NADPH fluorescence slope in test [5] was 1.9e-05 (inactive). In test [6], the slope was 0.00549 (inactive).

Take `CCOC(=O)N1CCC(NC(=O)C2CCC(Cn3c(=O)[nH]c4ccccc4c3=O)CC2)CC1` (stereo not drawn): the cell count in test [1] was found to be 609. Moreover, the inhibition in test [1] was -0.3% (inactive); in test [3], -89.5% (inactive); in test [7], 6.35% (inactive); in test [8], 20.6% (inactive). For the same molecule, the inhibition of aggregation in test [2] was -10.3% (inactive). The nuclei count in test [2] is 105%; in test [3], 101%. The fluorescence slope in test [4] was -0.546 (inactive). The NADPH fluorescence slope in test [5] is 3.1e-05 (inactive). Further, in test [6], the slope was 0.00617 (inactive).

For the molecule `CCCN(CCC)C(=O)C1CCN(c2cc(C)nc3c(-c4ccc(OC)c(OC)c4)c(C)nn23)CC1`, the cell count in test [1] came to 651. Moreover, the inhibition is 6.6% (inactive) in test [1], -68.7% (inactive) in test [3], 4.7% (inactive) in test [7] and 7.43% (inactive) in test [8]. In test [2], the inhibition of aggregation was -2.4% (inactive). The nuclei count worked out at 91.7% in test [2] and 124% in test [3]. Moreover, in test [4], the fluorescence slope is -0.492 (inactive). The NADPH fluorescence slope in test [5] is -2.2e-05 (inactive). Besides, the slope in test [6] is 0.00708 (inactive).

In the case of `COC(=O)c1cc2ccsc2n1CC(=O)Nc1cc(C)cc(C)c1`, the cell count in test [1] was found to be 510. The inhibition in test [1] is -9.5% (inactive); in test [3], -22.5% (inactive); in test [7], -21% (inactive); in test [8] it was -31% (inactive). For the same molecule, the inhibition of aggregation in test [2] was -2.7% (inactive). The nuclei count is 115% in test [2] and 109% in test [3]. In addition, the fluorescence slope in test [4] is -0.374 (inactive). In test [5], the NADPH fluorescence slope was 9.4e-06 (inactive). The slope in test [6] is 0.0119 (inactive).

As for `O=C(CSc1nnc(-c2cnccn2)n1Cc1ccco1)c1ccc(Cl)cc1`, in test [1], the cell count turned out to be 287. Moreover, the inhibition in test [1] was 16.6% (inactive); in test [3] it was -8.9% (inactive); in test [7] it was 8.56% (inactive); in test [8], 22.1% (inactive). Besides, the inhibition of aggregation in test [2] is -32.9% (inactive). Besides, the nuclei count in test [2] was 95.7%; in test [3] it was 124%. The fluorescence slope in test [4] is -0.473 (inactive). In addition, the NADPH fluorescence slope in test [5] was 4.5e-06 (inactive). Also, in test [6], the slope was 0.00285 (inactive).

Turning to `Cc1nc2nc(-c3cccnc3)nn2c(C)c1Cl`, the cell count in test [1] worked out at 689. Besides, the inhibition in test [1] was -13.8% (inactive); in test [3] it was -32.8% (inactive); in test [7] it was -17.9% (inactive); in test [8], -15.3% (inactive). Moreover, in test [2], the inhibition of aggregation was -5.4% (inactive). In addition, the nuclei count in test [2] came out at 81.3%; in test [3], 107%. The fluorescence slope in test [4] is -0.333 (inactive). Moreover, the NADPH fluorescence slope in test [5] is -3.7e-05 (inactive). Further, the slope in test [6] is 0.00559 (inactive).

With `COC(=O)c1ccccc1S(=O)(=O)N(CCCO)Cc1cc2c(C)ccc(C)c2[nH]c1=O`, the cell count in test [1] stood at 688. For the same molecule, the inhibition in test [1] was -5.1% (inactive); in test [3], -55.4% (inactive); in test [7], 2.69% (inactive); in test [8] it was 27.6% (inactive). For the same molecule, in test [2], the inhibition of aggregation is -9% (inactive). In addition, the nuclei count came to 108% in test [2] and 120% in test [3]. Also, in test [4], the fluorescence slope was -0.501 (inactive). The NADPH fluorescence slope in test [5] was 6.1e-06 (inactive). The slope in test [6] was 0.00564 (inactive).

Regarding `CC(C)(C)NC(=O)COC(=O)c1snc(C(=O)NC2CCCCC2)c1N`, the cell count in test [1] worked out at 236. Also, the inhibition in test [1] was 13.3% (inactive); in test [3], -55.6% (inactive); in test [7] it was 9.79% (inactive); in test [8] it was -26% (inactive). Moreover, the inhibition of aggregation in test [2] was 3.3% (inactive). The nuclei count amounted to 99.5% in test [2] and 96.2% in test [3]. Moreover, the fluorescence slope in test [4] is -0.586 (inactive). Besides, the NADPH fluorescence slope in test [5] is 2.8e-05 (inactive). For the same molecule, the slope in test [6] was 0.00501 (inactive).

On to `CN(C)c1ccc(C(=O)OCC(=O)NC2CCCCC2)cc1`, for which the cell count in test [1] stood at 548. In addition, the inhibition was -0.3% (inactive) in test [1], -46.5% (inactive) in test [3], 16.6% (inactive) in test [7] and 10.9% (inactive) in test [8]. The inhibition of aggregation in test [2] is 4.3% (inactive). Also, the nuclei count was determined as 90.3% in test [2] and 110% in test [3]. In addition, the fluorescence slope in test [4] was -0.475 (inactive). For the same molecule, the NADPH fluorescence slope in test [5] is -3.6e-05 (inactive). Also, the slope in test [6] was 0.00547 (inactive).
